High-throughput results from PubChem.
In the library only some 10% were active in any assay of this set; here they are far more common.
L3MBTL1 inh: inhibitors of human L3MBTL1; Potency, µM (doses to about 57.1 µM), inactives show at the highest dose activity, negative = inhibition, usual class: inhibitors; actives 0.66% (n = 230,000); AlphaScreen L3MBTL1–H3K9me1 peptide binding; further: on the % scale 0 is the no-effect control and ±100 the full control effect; nearly all actives have a fitted effect of over 60% in size
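AlphaScreen assay: L3MBTL1 (50 nM final) was preincubated 30 min at room temperature with biotinylated H3(1-15)K9me1 peptide (75 nM final), then 30 min with library compounds; streptavidin donor and nickel chelate acceptor beads (10 ug/mL final) added, 30 min dark.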
BAZ2B inh: BAZ2B (human) inhibition | AlphaScreen BAZ2B-H3K14Ac peptide displacement | Potency, µM (doses to about 114 µM), inactives show at the top dose activity change, negative = inhibition, most hits filed as inhibitors | AID 504333 | actives 4.4% (n = 360,000); further: on the % scale 0 is the no-effect control and ±100 the full control effect; nearly all actives have a fitted effect of over 60% in size
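AlphaScreen displacement: compounds (up to 110uM) incubated 30 min at room temperature with a preformed 50 nM BAZ2B/50 nM biotinylated H3K14Ac peptide complex in PBS pH 7.4 with Tween-20. Donor and acceptor beads at 10 ug/mL final added, 20 min light-protected before reading.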
GLS inhibitor: blocks human kidney-isoform glutaminase activity. O94925. GLS enzymatic activity, qHTS titration. Potency, µM (top dose mostly 45.5 µM), for the others: top-dose activity change, negative = inhibition, hits mostly inhibitors. actives 0.21% (n = 410,000); further: on the % scale 0 is the no-effect control and ±100 the full control effect
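Enzyme dispensed in phosphate buffer (45 mM, pH 8.2, 0.02% Tween-20), compounds pinned in, then 1 mM L-glutamine solution and the glutamate oxidase–HRP–Amplex Red mix added; fluorescence read immediately and again after 30 min at room temperature.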
G9a block: inhibitors of human histone lysine methyltransferase G9a; G9a H3K9 monomethylation, AlphaScreen, 2 h; Potency, µM (doses to about 102 µM), for inactives: top-dose activity, negative = inhibition, most hits filed as inhibitors; actives 8.8% (n = 350,000); further: on the % scale 0 is the no-effect control and ±100 the full control effect; nearly all actives have a fitted effect of over 75% in size
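AlphaScreen read-out: biotin-H3K9 peptide (500 nM) methylation by 20 nM enzyme with 20 uM SAM, 2 h at room temperature after 15 min compound preincubation; anti-monomethyl H3K9 antibody plus donor/acceptor beads, 10 min dark.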
JMJD2A Tudor: inhibitors of human JMJD2A Tudor domain. O75164. AlphaScreen JMJD2A-Tudor / H3K4me3 peptide binding. Potency, µM (highest dose often 114 µM), for the others: top-dose activity change, negative = inhibition, actives largely listed as inhibitors. actives 4.4% (n = 390,000); further: on the % scale 0 is the no-effect control and ±100 the full control effect; nearly all actives have a fitted effect of over 50% in size
Target sequence (O75164 whole entry, looked up, the tested form may be a part): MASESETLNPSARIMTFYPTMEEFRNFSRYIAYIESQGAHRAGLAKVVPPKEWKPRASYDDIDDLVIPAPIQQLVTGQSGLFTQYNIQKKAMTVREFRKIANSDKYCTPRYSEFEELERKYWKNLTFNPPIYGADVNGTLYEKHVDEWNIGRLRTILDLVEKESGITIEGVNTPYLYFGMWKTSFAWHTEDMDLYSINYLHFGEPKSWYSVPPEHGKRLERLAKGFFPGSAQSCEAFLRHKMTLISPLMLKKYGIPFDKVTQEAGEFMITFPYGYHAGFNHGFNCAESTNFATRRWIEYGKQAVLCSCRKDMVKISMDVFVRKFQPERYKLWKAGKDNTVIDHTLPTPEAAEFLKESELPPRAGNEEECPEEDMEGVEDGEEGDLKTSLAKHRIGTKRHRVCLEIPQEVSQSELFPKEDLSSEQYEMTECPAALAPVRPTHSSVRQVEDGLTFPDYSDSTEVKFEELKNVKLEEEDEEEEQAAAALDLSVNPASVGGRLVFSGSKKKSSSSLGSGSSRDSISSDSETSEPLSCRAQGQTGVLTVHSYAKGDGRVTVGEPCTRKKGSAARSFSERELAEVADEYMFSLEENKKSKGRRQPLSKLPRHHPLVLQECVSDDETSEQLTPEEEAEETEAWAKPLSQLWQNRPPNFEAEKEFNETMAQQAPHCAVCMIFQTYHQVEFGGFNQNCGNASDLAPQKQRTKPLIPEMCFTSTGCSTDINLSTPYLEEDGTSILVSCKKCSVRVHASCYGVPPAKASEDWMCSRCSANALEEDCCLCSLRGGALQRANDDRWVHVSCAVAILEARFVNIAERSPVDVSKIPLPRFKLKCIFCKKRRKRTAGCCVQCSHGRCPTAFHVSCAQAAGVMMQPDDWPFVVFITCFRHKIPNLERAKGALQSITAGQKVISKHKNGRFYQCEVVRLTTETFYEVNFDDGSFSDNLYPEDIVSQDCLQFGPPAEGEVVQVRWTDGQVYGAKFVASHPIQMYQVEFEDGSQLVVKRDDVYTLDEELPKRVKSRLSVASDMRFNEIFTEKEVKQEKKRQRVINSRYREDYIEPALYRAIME
HP1b chromo inh: inhibitors of HP1-beta chromodomain binding to methylated histone tails | Potency, µM (series often up to 114 µM), without a hit: top-dose activity change, negative = inhibition, actives largely listed as inhibitors | P83916 | actives 0.56% (n = 390,000) | AlphaScreen HP1-beta / biotin-H3K9me3 peptide binding; further: nearly all actives have a fitted effect of over 70% in size
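AlphaScreen: HP1-beta (50 nM) preformed 30 min with biotin-H3(1-18)K9me3 peptide (50 nM) in PBS pH 7.4, 0.01% Tween-20. Compound added for 30 min at RT, then streptavidin donor/nickel chelate acceptor beads (10 ug/mL) for 30 min.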
* marks the source's active call; other numbers are inactive results; ? = inconclusive; nt = no result shown; ! = a repeat was not active; [ ] = another dose, or the depositor's remark. The call rests on the fitted dose curve; in most records, active means well fitted curve in the direction sought with a large enough effect; inconclusive means small, poorly fitted or top-dose-only effect, or another doubt; inactive means no such curve, though single readings can be large; an effect the other way counts as inactive or inconclusive. Potency means the concentration at half of the fitted maximal effect.

SMILES	L3MBTL1 inh	BAZ2B inh	GLS inhibitor	G9a block	JMJD2A Tudor	HP1b chromo inh
CCCc1cc(C(=O)N/N=C/c2cccn2C)cs1	nt	45µM*	-15%	?	?	?
COC(=O)CC1C(=O)NCCN1C(=O)CSc1nnc(Nc2ccc(C)cc2)s1 (stereo not given)	nt	8%	-23%	40µM*	-1%	36%
CCCn1c2ccc(C)cc2c2n[nH]c(=S)nc21	nt	-36%	2%	?	-25%	26%
COc1ccc(NC(=O)c2c(NCc3sccc3C)sc3c2CCCC3)c(OC)c1	nt	?	-8%	14µM*	?	?
Oc1ccccc1/C=N/N1CCN(c2ccccn2)CC1	-30%	?	21%	-5%	?	5%
O=c1cc(-c2ccccc2Cl)oc2cc(O)cc(O)c12	-4%	-23%	11%	45µM*	-18%	22%
CNC(=O)c1ccsc1NC(=O)c1coc2ccccc2c1=O	-3%	-24%	-30%	50µM*	-11%	60%
COc1ccc(C2CC(=O)Oc3c(C(CCN4CCOCC4)c4cc(OC)c(OC)c(OC)c4)c(OC)cc(OC)c32)cc1 (stereo not given)	nt	-37%	-3%	?	?	9%
Cc1ccc(NC(=O)COC(=O)C2CC(=O)N(Cc3ccccc3)C2)cc1S(=O)(=O)N(C)C (stereo not given)	2%	-17%	0%	40µM*	-4%[57.1 µM]	31%
CCCCCCc1ccc(C(=O)CCN(C)C)cc1	nt	nt	nt	nt	6%	nt
C#CCOCCOCCOCCNc1nc(N2CCN(C(=O)C([C@@H](C)CC)n3cc(C(N)CC(C)C)nn3)CC2)nc(N2CCN(C(=O)[C@H](CCC(=O)O)n3cc(C(N)[C@H](C)CC)nn3)CC2)n1 (stereo not given in full)	0%	?	3%	-105%[59 µM]	71µM*	32%
O=C(N/N=C/C1CCCCC1)c1ccccn1	-4%	?	0%	52%[12.7 µM]	-17%	73%
Nc1cc(-c2ccc(Cl)cc2)nn1S(=O)(=O)c1cccc2nsnc12	nt	?	-9%	40µM*	45µM*	-22%
O=C1C=CC(=O)N1c1ccc(Nc2ccccc2)cc1	nt	nt	33%	nt	50µM*	?
Cc1ccc(-n2nc3c(N4CCC(C(=O)NCCc5ccco5)CC4)nnc(C)c3c2C)cc1	nt	-20%	-6%	-2%	-24%	13%
CCc1ccc(O)c(C(=O)c2cnc3cc(-c4ccc(C)cc4)nn3c2)c1	nt	-17%	17%	3%[59 µM]	-13%	12%
O=C(Nc1cccc(F)c1)C1CCN(c2nc3ccccc3[nH]2)CC1	nt	-1%	1%	5%[59 µM]	0%	28%[57 µM]
Oc1ccc2ccccc2c1C=NCc1ccccc1	?	-36%	12%	28µM*	?	-1%
COc1cc(/C=N/NC(=O)C2(O)c3ccccc3-c3ccccc32)ccc1O	-17%	-24%	11%	?	-18%	22%
Brc1cc2c(cc1C1Nc3ccccc3C3C=CCC31)OCO2 (stereo not given)	-15%	-34%	3%	42%[59 µM]	-23%	19%
O=C(CN1C(=O)NC2(CCCC2)C1=O)OCC(=O)c1cccc(Cl)c1	7%	12%	0%	50µM*	-20%	4%
O=C(CSc1ncc(-c2ccccc2)[nH]1)Nc1ccccc1F	nt	?	20%	?	-30%	10%
CC(=O)Nc1ccc(C=NNc2ccc([N+](=O)[O-])cc2S(=O)(=O)Nc2ccccc2C(=O)O)cc1	0%	nt	?	nt	?	12%
CCCN(CCC)S(=O)(=O)c1ccc2c(c1)N(CC(=O)NC(C)c1ccccc1)C(=O)CS2 (stereo not given)	nt	-10%	-21%	2%[59 µM]	-19%	17%
CCN(CC)CCCNC(=O)c1ccc2c(c1)N(Cc1c(F)cccc1Cl)C(=O)c1ccccc1S2	nt	nt	-15%	?	-31%	8%
SMILES	L3MBTL1 inh	BAZ2B inh	GLS inhibitor	G9a block	JMJD2A Tudor	HP1b chromo inh
CC(=NNC(=S)Nc1cccc(C)c1)c1ccccn1	nt	nt	23%	nt	50µM*	?
CN1C=CC=C/C1=C1\SC(=S)N(c2ccccc2)C1=O	-5%	?	1%	18µM*	-34%	-35%
CCC1CCC(N2CCN(c3ccc([N+](=O)[O-])cc3)CC2)CC1 (stereo not given)	-8%	71µM*	10%	nt	?	-1%
CSc1ccc(CNc2ccc(C)c(C)c2)cc1	-20%	50µM*	-6%	89µM*	40µM*	?
CC(C)c1cc(CNC(=O)CC2C(=O)NCCN2CC2CCCCC2)on1 (stereo not given)	-5%	-2%	0%	50µM*	-15%	40%
Oc1[nH]c2ccccc2c1C=Nc1ccc2c(c1)OCCO2	-7%	35µM*	2%	-5%	?	-7%
COc1ccc(S(=O)(=O)c2c(C(=O)c3ccc(C)c(C)c3)cnc3ccc(C)cc23)cc1	nt	-26%	1%	-39%[59 µM]	?	14%
CCOC(=O)N1CCN(S(=O)(=O)c2ccc(C)cc2)CC1	nt	-19%	-7%	12%	-8%	30%
O=C1Nc2ccc(S(=O)(=O)NCc3ccco3)c3cccc1c23	nt	nt	-8%	nt	?	-17%
CCN(CC)S(=O)(=O)c1ccc(O)c(NC(=O)c2ccc(N3CCOCC3)c([N+](=O)[O-])c2)c1	2%	-3%	12%	7.1µM*	-19%	?
CCCN(Cc1nnc(-c2ccccc2Cl)o1)C(=O)c1cc([N+](=O)[O-])cc([N+](=O)[O-])c1	nt	nt	-1%	50µM*	-27%	0%
COc1ccc(CNC(=O)C2CCN(S(=O)(=O)c3c(C)noc3/C=C/c3ccccc3F)CC2)cc1	nt	-2%	5%	22%[59 µM]	-18%	14%[57 µM]
Cc1cc(C(F)F)n2nc(C(=O)Nc3c(C)cccc3C)nc2n1	nt	5%	-11%	-2%[59 µM]	-8%	33%
Cc1ccc(NC(=O)c2cc(S(=O)(=O)N3CCc4ccccc43)cn2C)c(Cl)c1	nt	-36%	-14%	-30%[59 µM]	1%	16%
CCOc1ccc(OCC)c(NC(=O)CCc2c(C)nc3c(c2C)c(=O)n(C)c(=O)n3C)c1	nt	-18%	-15%	9%[59 µM]	-18%	15%
Cc1cccc(-c2nc(CS(=O)CC(=O)N3CCc4ccccc4C3)c(C)o2)c1 (stereo not given)	-3%	2%	5%	32µM*	-15%	23%
Cc1ccc(Cl)cc1NC(=O)CSc1sc2c(O)cc(=O)[nH]c2c1C#N	nt	-14%	9%	-7%[59 µM]	-27%	-26%
O=C(Nc1ccc2nc(SCC(=O)N3CCCC3)sc2c1)c1cccc(F)c1	nt	-27%	-8%	3%[59 µM]	-14%	54%
Cc1cc(C)c(NC(=O)Cc2ccc(-n3c(C)nc4cccnc43)cc2)c(C)c1	nt	-8%	5%	-10%[59 µM]	-21%	20%
O=C(Oc1ccccc1)c1ccc2nsnc2c1	-24%	50µM*	-9%	?	?	-22%
C=CCNCCCCOc1ccc(OCc2ccccc2)cc1	-12%	50µM*	3%	10µM*	35µM*	-22%
N#Cc1c(NC(=O)CS(=O)(=O)c2ccc(Cl)cc2)sc2c1CCCCC2	nt	-12%	-10%	4%[59 µM]	-12%	-24%
